PLC-beta3 inh: human PLC-beta3 inhibitors, primary screen, biochemical, fluorescence; Purified PLC-beta3, fluorogenic substrate; inhibition, % at 12.2 µM; actives 0.18% (n = 370,000); AID 720704, 2013; in the data active = inhibition above about 11%;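 also: 0% = median of compound wells on plate and 100% = full blocker control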
CR mimetic SO: reduction of superoxide in aged yeast, primary screen, HTS | AID 2690, 2010 | S. cerevisiae aged cells, superoxide DHE fluorescence; active compounds read low | superoxide response (% of plate mean), % at 10 µM | actives 0.18% (n = 330,000);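 active = superoxide response under a set limit, about three screen SD below normal, cut at about 65% in these data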;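 also: yeast aged for seven days with compound at 30 °C before DHE staining; 100% = average MFI of all compound-treated wells on the plate with controls excluded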
HIF act: HIF pathway transcriptional activators, primary screen, cell-based, U2OS HRE-luciferase, luminescence; U2OS HRE-luciferase reporter; normalized: DMSO 0%, desferrioxamine 100%; activation, % at 7.5 µM (by protocol); actives 0.32% (n = 300,000); AID 1910, 2009;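 active = mean activation of at least 10% of the iron chelator positive control signal, with at least half of replicates also reaching 10%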
sPLA2-III inh: human group III sPLA2 inhibitors, primary screen, biochemical, QFRET, BODIPY PC-A2 liposome substrate; QFRET BODIPY PC-A2 liposome hydrolysis, fluorescence; inhibition, % at 12.2 µM; actives 0.56% (n = 370,000); AID 743126, 2013;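 active = inhibition above mean plus 3 SD of compounds lying within the high and low control bounds, cut at about 19% in these data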;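 also: 0% = median of test compound wells and 100% = no enzyme DMSO wells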
PLC-gamma1 inh: PLC-gamma1 enzyme inhibitors, primary screen, biochemical, fluorescence, purified enzyme; fluorogenic substrate; 1-phosphatidylinositol 4,5-bisphosphate phosphodiesterase gamma-1 (Homo sapiens), P19174; actives 0.84% (n = 370,000); inhibition, % at 12.2 µM; in the data active = inhibition above about 9.5%
AHR activator: AHR activators, primary screen, cell-based, luminescence, luciferase reporter, human. Aryl hydrocarbon receptor (Homo sapiens), P35869. AHR-responsive luciferase reporter cells. activation, % at 5 µM. actives 2.5% (n = 320,000). AID 2796, 2010; in the data active = activation above about 47%;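 also: 0% = vehicle wells and 100% = reference agonist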
AHR act confirm: AHR activators, confirmation, cell-based, luminescence, luciferase reporter, human | shares compounds with AHR activator | human cells, AHR-responsive luciferase reporter | activation, % at 9 µM | actives 87% (n = 2,300); in the data active = activation above about 49%;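 also: HepG2 hepatoma cells carrying a DRE-driven firefly luciferase reporter; 0% = vehicle wells and 100% = reference agonist wells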
PXR act counter: human PXR activators, counter-screen for AHR activator project, cell-based, luciferase luminescence; shares compounds with AHR activator; AID 434939, 2010; actives 88% (n = 2,300); cell-based PXR reporter; activation, % at 11.6 µM; in the data active = activation above about 11%;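 also: human hepatoma DPX-2 cells expressing full-length human PXR; 0% = DMSO and 100% = reference agonist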
Target sequence (O75469 whole entry, looked up): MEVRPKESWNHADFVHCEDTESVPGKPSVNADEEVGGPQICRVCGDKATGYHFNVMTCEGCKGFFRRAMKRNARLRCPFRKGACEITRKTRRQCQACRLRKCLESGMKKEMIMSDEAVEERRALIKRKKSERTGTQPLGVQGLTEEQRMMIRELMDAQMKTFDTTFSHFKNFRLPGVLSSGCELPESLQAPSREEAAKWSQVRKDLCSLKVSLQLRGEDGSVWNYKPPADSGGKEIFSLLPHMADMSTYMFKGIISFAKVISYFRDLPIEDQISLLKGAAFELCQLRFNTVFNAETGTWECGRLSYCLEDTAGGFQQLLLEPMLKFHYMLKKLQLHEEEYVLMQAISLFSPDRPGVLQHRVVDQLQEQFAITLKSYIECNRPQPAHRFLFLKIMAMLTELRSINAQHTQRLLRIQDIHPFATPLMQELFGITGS
Numbers without * were called inactive. The list is not random: actives were taken first. Their share in the collection is about 3.9%.

What do the screens show for `CNC(=S)N/N=C/c1cn(CCOc2ccccc2OC)c2ccccc12`?
PLC-beta3 inh: 2.4; CR mimetic SO: 93.2; HIF act: 0.1; sPLA2-III inh: -6.2; PLC-gamma1 inh: 5.4; AHR activator: 80.3*; AHR act confirm: 61.9*; PXR act counter: 109.8*

Results for O=C(Cn1c(=O)n(-c2cccc(C(F)(F)F)c2)c(=O)c2sccc21)NCC1CCCO1 (stereo not given) ?
PLC-beta3 inh: -9.3; CR mimetic SO: 83.5; HIF act: 0.3; sPLA2-III inh: 9.2; PLC-gamma1 inh: 0.1; AHR activator: -0.9

What do the screens show for `CCn1c(CNc2ccc(Cl)cc2)nnc1SCC#N`?
PLC-beta3 inh: 0.0; CR mimetic SO: 127.7; HIF act: -0.4; sPLA2-III inh: -0.5; PLC-gamma1 inh: 3.9; AHR activator: 120.3*; AHR act confirm: 99.8*; PXR act counter: 47.5*

Results for C[C@@H]1CN([C@H](C)CO)S(=O)(=O)c2ccc(-c3ccc(C#N)cc3)cc2O[C@H]1CN(C)C(=O)Nc1cc(F)ccc1F ?
PLC-beta3 inh: -1.1; sPLA2-III inh: -4.2; PLC-gamma1 inh: 1.8

What do the screens show for `CCOc1ccc(S(=O)(=O)Nc2ccc(C(=O)NCC(C)(C)N3CCOCC3)cc2)cc1`?
PLC-beta3 inh: 0.6; CR mimetic SO: 105.5; HIF act: -0.7; sPLA2-III inh: -6.1; PLC-gamma1 inh: 1.2; AHR activator: 0.9

Results for C=CCCC(=O)Nc1nc(C)c(-c2csc(Nc3cccc(OC)c3)n2)s1 ?
PLC-beta3 inh: -22.8; CR mimetic SO: 102.2; HIF act: -0.1; sPLA2-III inh: 2.1; PLC-gamma1 inh: -10.6; AHR activator: 300.8*; AHR act confirm: 100.2*; PXR act counter: 13.9*

How did Nc1nc2ccc(NC(=O)c3ccco3)cc2s1 do in these assays?
PLC-beta3 inh: -4.8; CR mimetic SO: 94.1; HIF act: 2.6; sPLA2-III inh: -2.4; PLC-gamma1 inh: 0.5; AHR activator: 82.4*; AHR act confirm: 52.3*; PXR act counter: 15.3*

Results for O=C(N/N=C\c1ccccc1)c1ccccc1-n1cccc1 ?
PLC-beta3 inh: -1.6; CR mimetic SO: 110.0; HIF act: -0.2; sPLA2-III inh: -5.0; PLC-gamma1 inh: 0.0; AHR activator: 92.3*; AHR act confirm: 110.6*; PXR act counter: 37.8*

What do the screens show for `O=C(CN1CCCCC1)Nc1nnc(-c2ccccc2)s1`?
PLC-beta3 inh: 1.2; CR mimetic SO: 92.2; HIF act: 1.9; sPLA2-III inh: 12.2; PLC-gamma1 inh: -3.1; AHR activator: 109.2*; AHR act confirm: 132.2*; PXR act counter: 26.9*

How did Cc1nc(-c2ccccc2)cc(-c2ccccc2)n1 do in these assays?
PLC-beta3 inh: -7.4; CR mimetic SO: 98.3; HIF act: -0.3; sPLA2-III inh: 14.2; PLC-gamma1 inh: -0.9; AHR activator: 18.3

How did Cn1cnnc1SCc1ccc(C(=O)N=Nc2c(O)n(Cc3ccc(Cl)cc3)c3ccccc23)cc1 do in these assays?
PLC-beta3 inh: 1.3; CR mimetic SO: 107.1; HIF act: 1.6; sPLA2-III inh: -2.1; PLC-gamma1 inh: 7.1; AHR activator: 12.6

What do the screens show for `O=c1ccn(Cc2ccccc2)c2ccccc12`?
PLC-beta3 inh: 3.1; CR mimetic SO: 97.0; HIF act: -10.3; sPLA2-III inh: 1.4; PLC-gamma1 inh: -0.4; AHR activator: 0.4

Results for CCOc1ccccc1NC(=O)Nc1ccc2c(c1)OCO2 ?
PLC-beta3 inh: -3.2; CR mimetic SO: 93.7; HIF act: 1.0; sPLA2-III inh: -3.8; PLC-gamma1 inh: 2.5; AHR activator: 102.7*; AHR act confirm: 114.8*; PXR act counter: 97.1*

Source: PubChem
